This is an account of results in the supplement of paper PMC6555819.

The first test has as its system FXR:RXRa (NR concentration 270 nM, RXRa partner concentration 90 nM). The test is described as follows: PBM binding z-score (relative to random genomic background probes); higher = stronger binding; sequences stand for … in GC…GCGATTGACAGCGTAGAATGAAGG
In a few lines:
(§1)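 Binding z-scores were set against random background probes. The data came from custom Agilent 4×180K protein-binding microarrays carrying double-stranded probes with 34-nt variable regions, incubated 1 h with ligand-free nuclear receptor dimers. Partner-specific antibodies detected binding, and scanned fluorescence was regression-normalized.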
ATCCCTAGGTAAAAGTTCAGTGAATCCCGAGGAT gave a PBM binding z-score of 0.811.
Same read-out and setting: the result for GCTATCAGTTGAAAGGGCAACCGAATGATTCTCG reads 0.0237.
Same read-out and setting: the result for TTACCAAGGTGAAGGTCTTTGATCCCTCTGTAGA reads 0.557; that for CCTGCTAGGTCATTGTCAGCTAATCTACAGTATG, 3.88.
Still for that read-out and setting: the result for CAAACTAGATCAAGAGGTCAAAGTCCGCTTCCCG reads 4.72.
The sequence ATATGTAGGTTAGCTGGGGTCATTCATACTAGGC gave a PBM binding z-score of 4.61.
Still for that read-out and setting: with CAAACTAGGTGAAAGGTCAAAGTCGAGCCAACCA the figure was 6.87; with GCTGCTAGGTCAACTGTTGGTCAGCTAAAGCTCG, 3.97; with TCTGCTAGGTCAGTTGGTCAGCTTACGAGCTGCC, 0.94.
On the same count and under the same terms, the result for GCGACTGGGGCATGAGCAGGTTACCATAACTTAA reads -0.261; that for TAGCCTGGGTCATTCAGGGGCCAGTATAGAAAGC, 3.88.
The same measure, in the same setting: with TCACATAGGTAAAGGTGAAAGTCGAACGATATGA the figure was 1.25; with TAGCCTAGGTCAGATCGGGCCAATATACGCTATA, 1.51; with GCATTTAGGTAATACAAGGTGAAAGTCCGATTGT, 1.45.
CCAGACAGGTGAGATGGTAACTCAGCCTCGATTA returned a PBM binding z-score of -0.218.
The sequence ACTAACAGGCCAAGTTTGGGTCACTCAAACAAAG registered a PBM binding z-score of 0.517.
Still for that read-out and setting: the result for ATCTCTAGGTAAAGTTAGTTCAGTGAATGCAAAT reads 0.83; that for CTACCAAGGTGAACAAGGTCGTTGATTACTATTC, 1.47.

The test system of the next test is LXRa:RXRa (NR concentration 270 nM, RXRa partner concentration 90 nM). The description is as above. In a few lines:
as §1
For the sequence CCGAGTAGGTTATGGGGCACTCAGGCAACGGTGA, the PBM binding z-score was 0.294.
As for TCATATAGGTAATACAGGTGGAAGTCGGCATCTA, the PBM binding z-score is 1.49.
On the same count and under the same terms, with ACTAGCAGGACAAGGGTCACTCAAGATTAGTCCG the figure was 3.07; with GATACAGGGTCAGCTAGAGGCCAGAGTCTGGAAA, 2.79; with TCTAGATGGTCACGGAGGTCACACACGACGGGTA, 3.91.
CTCGAAAGGTCGGTTGAGGAGAGTATACGGATAA had a PBM binding z-score of 1.38.
On the same count and under the same terms, with ATCGAAAGGTCGAAGGGGAGTATACCCACCCGAA the figure was 3.15; with CCTACTGGGCCATCAGGGCATTGATATCAACGTT, -0.856.
The same measure, in the same setting: the result for CCTACTGGGCCATCAAGTCATTGATATCAACGTT reads -0.233.
On the same count and under the same terms, with CGTCCAAGGTCAGAGAGGTCAGTGAATGCCGAGT the figure was 5.21; with TCGAGTAGGTTACCAATGTGGCATTCAGCTTTCT, 1.41; with CGTCCAAGGTCGATGCTAGGTCAGTGAAAGCATT, 1.91.
AGTATGAGGTTATACGTAGATCAGGGAAGAAAGT registered a PBM binding z-score of 2.03.
The sequence GATGCTAGGTCAGGTTGGTCAGCTAACGGGTACG had a PBM binding z-score of 1.03.
On the same count and under the same terms, with ATATCTAGGTTATCGGGTCATTCAGTTTGCGCAT the figure was 3.47.
Still for that read-out and setting: the result for CAAACTAGGTCAAGACGTCAAAGTCCGCTTCCCG reads 2.6; that for CCTAGTGGGTCAAGGTCACACACGCTATAGGTAC, 4.37; that for CCGACTGGGGCAGAAAGGTTACCATTCCATCCGG, 0.271.
The same measure, in the same setting: the result for CAAACTCGGTCAAAGGTCAAAGTCGAGCCAACCA reads 6.98.
Sequence AGAACGAGGGCAATGAGTTTATAGCACGGGTGGC had a PBM binding z-score of 0.317.
Regarding ATCGAAAGGACGACGAGGTGAGTATACACCGTTT, the PBM binding z-score was -0.132.
Turning to CGAACTAGGGCATGAGTTGATAGCAAATGCCGAT, the PBM binding z-score was -0.357.
Same read-out and setting: with ATCCCTAGGTAAAAGTTCAGTGAATCCCGAGGAT the figure was 1.11; with GCTATCAGTTGAAAGGGCAACCGAATGATTCTCG, 0.591.
Same read-out and setting: the result for TTACCAAGGTGAAGGTCTTTGATCCCTCTGTAGA reads 0.55.
On the same count and under the same terms, the result for CCTGCTAGGTCATTGTCAGCTAATCTACAGTATG reads 2.99.
On to CAAACTAGATCAAGAGGTCAAAGTCCGCTTCCCG, for which the PBM binding z-score was determined as 5.55.
Same read-out and setting: the result for ATATGTAGGTTAGCTGGGGTCATTCATACTAGGC reads 5.73; that for CAAACTAGGTGAAAGGTCAAAGTCGAGCCAACCA, 6.26; that for GCTGCTAGGTCAACTGTTGGTCAGCTAAAGCTCG, 2.97.
TCTGCTAGGTCAGTTGGTCAGCTTACGAGCTGCC gave a PBM binding z-score of 0.456.
GCGACTGGGGCATGAGCAGGTTACCATAACTTAA came in with a PBM binding z-score of -0.325.
Still for that read-out and setting: with TAGCCTGGGTCATTCAGGGGCCAGTATAGAAAGC the figure was 2.28.
TCACATAGGTAAAGGTGAAAGTCGAACGATATGA registered a PBM binding z-score of 1.8.
Still for that read-out and setting: the result for TAGCCTAGGTCAGATCGGGCCAATATACGCTATA reads 1.46; that for GCATTTAGGTAATACAAGGTGAAAGTCCGATTGT, 1.54; that for CCAGACAGGTGAGATGGTAACTCAGCCTCGATTA, -0.133.
In turn, ACTAACAGGCCAAGTTTGGGTCACTCAAACAAAG came in with a PBM binding z-score of 0.251.
On the same count and under the same terms, with ATCTCTAGGTAAAGTTAGTTCAGTGAATGCAAAT the figure was 3.72; with CTACCAAGGTGAACAAGGTCGTTGATTACTATTC, 1.38.

In a further test the test system is LXRa homodimer (NR concentration 270 nM). The description is as above. In a few lines:
as §1
CCGAGTAGGTTATGGGGCACTCAGGCAACGGTGA: the PBM binding z-score is -0.464.
The same measure, in the same setting: with TCATATAGGTAATACAGGTGGAAGTCGGCATCTA the figure was 0.307; with ACTAGCAGGACAAGGGTCACTCAAGATTAGTCCG, 0.432; with GATACAGGGTCAGCTAGAGGCCAGAGTCTGGAAA, -0.316.
In the case of TCTAGATGGTCACGGAGGTCACACACGACGGGTA, the PBM binding z-score is 2.8.
Same read-out and setting: the result for CTCGAAAGGTCGGTTGAGGAGAGTATACGGATAA reads -0.296; that for ATCGAAAGGTCGAAGGGGAGTATACCCACCCGAA, 0.303; that for CCTACTGGGCCATCAGGGCATTGATATCAACGTT, -0.715.
Same read-out and setting: the result for CCTACTGGGCCATCAAGTCATTGATATCAACGTT reads -0.0812.
The same measure, in the same setting: with CGTCCAAGGTCAGAGAGGTCAGTGAATGCCGAGT the figure was 3.
In turn, TCGAGTAGGTTACCAATGTGGCATTCAGCTTTCT had a PBM binding z-score of -0.667.
CGTCCAAGGTCGATGCTAGGTCAGTGAAAGCATT registered a PBM binding z-score of -0.14.
For the sequence AGTATGAGGTTATACGTAGATCAGGGAAGAAAGT, the PBM binding z-score came out at 0.26.
In the case of GATGCTAGGTCAGGTTGGTCAGCTAACGGGTACG, the PBM binding z-score was -0.12.
On the same count and under the same terms, with ATATCTAGGTTATCGGGTCATTCAGTTTGCGCAT the figure was 2.2.
On the same count and under the same terms, the result for CAAACTAGGTCAAGACGTCAAAGTCCGCTTCCCG reads 0.426.
Same read-out and setting: the result for CCTAGTGGGTCAAGGTCACACACGCTATAGGTAC reads 1.16; that for CCGACTGGGGCAGAAAGGTTACCATTCCATCCGG, -0.165; that for CAAACTCGGTCAAAGGTCAAAGTCGAGCCAACCA, 6.36.
Take AGAACGAGGGCAATGAGTTTATAGCACGGGTGGC: the PBM binding z-score was -0.472.
Still for that read-out and setting: with ATCGAAAGGACGACGAGGTGAGTATACACCGTTT the figure was -0.204.
Same read-out and setting: the result for CGAACTAGGGCATGAGTTGATAGCAAATGCCGAT reads -0.246; that for ATCCCTAGGTAAAAGTTCAGTGAATCCCGAGGAT, 0.954.
On the same count and under the same terms, with GCTATCAGTTGAAAGGGCAACCGAATGATTCTCG the figure was 0.000257; with TTACCAAGGTGAAGGTCTTTGATCCCTCTGTAGA, -0.405.
CCTGCTAGGTCATTGTCAGCTAATCTACAGTATG came in with a PBM binding z-score of 0.878.
The same measure, in the same setting: with CAAACTAGATCAAGAGGTCAAAGTCCGCTTCCCG the figure was 6.71; with ATATGTAGGTTAGCTGGGGTCATTCATACTAGGC, 3.67.
Still for that read-out and setting: with CAAACTAGGTGAAAGGTCAAAGTCGAGCCAACCA the figure was 4.36; with GCTGCTAGGTCAACTGTTGGTCAGCTAAAGCTCG, 0.182; with TCTGCTAGGTCAGTTGGTCAGCTTACGAGCTGCC, -0.755.
In turn, GCGACTGGGGCATGAGCAGGTTACCATAACTTAA yielded a PBM binding z-score of -0.638.
Still for that read-out and setting: with TAGCCTGGGTCATTCAGGGGCCAGTATAGAAAGC the figure was -0.548; with TCACATAGGTAAAGGTGAAAGTCGAACGATATGA, 0.139; with TAGCCTAGGTCAGATCGGGCCAATATACGCTATA, 0.0992.
Still for that read-out and setting: the result for GCATTTAGGTAATACAAGGTGAAAGTCCGATTGT reads 0.274; that for CCAGACAGGTGAGATGGTAACTCAGCCTCGATTA, 0.219.
The same measure, in the same setting: with ACTAACAGGCCAAGTTTGGGTCACTCAAACAAAG the figure was -0.258; with ATCTCTAGGTAAAGTTAGTTCAGTGAATGCAAAT, 0.641; with CTACCAAGGTGAACAAGGTCGTTGATTACTATTC, 0.19.
